# Compound activity: PubChem BioAssay, several laboratories
# MEKK2 mut-MEK5: signal of MEK5 binding to mutant human MEKK2 PB1 domain | bead flow cytometry, Alexa488-MEK5 binding to MEKK2 mutant | percent response, % at 10 µM | 0.35% of 290,000 active | AID 1530; in the data active = percent response above about 24%, passing the limit was not always enough
# UBC13 inh: inhibitors of human UBC13 polyubiquitin chain formation | inhibition, % at 20 µM | P61088 | TR-FRET | 0.47% of 330,000 active; in the data active = inhibition above about 45%, passing the limit was not always enough
# Rce1 inh: blocks yeast Ras-converting enzyme. Q03530. yeast membranes, quenched prenylated peptide cleavage fluorescence. calls only. 0.27% of 290,000 active;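 active = fall in fluorescence gain of 50% or more versus controls, with final raw signal at or below 3038400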;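 also: plate controls were neutral control wells for no effect and wells lacking membranes for full effect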
# Target sequence (Q03530 whole entry, looked up): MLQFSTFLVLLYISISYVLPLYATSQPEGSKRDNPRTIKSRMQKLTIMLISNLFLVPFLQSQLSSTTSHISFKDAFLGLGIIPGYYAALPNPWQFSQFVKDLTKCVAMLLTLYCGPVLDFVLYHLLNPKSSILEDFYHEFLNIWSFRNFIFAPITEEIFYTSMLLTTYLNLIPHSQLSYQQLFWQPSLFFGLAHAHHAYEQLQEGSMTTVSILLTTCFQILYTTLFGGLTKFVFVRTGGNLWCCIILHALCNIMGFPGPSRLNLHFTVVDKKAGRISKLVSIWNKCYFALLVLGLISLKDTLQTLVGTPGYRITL
# MEKK2wt PB1 HTS: raises or lowers MEK5 binding to wildtype human MEKK2 PB1 domain. binding response (% of control), % at 10 µM. AID 1531. bead flow cytometry, Alexa488-MEK5 binding to MEKK2 WT; actives lie on both sides. 1.1% of 290,000 active. Q9Y2U5; in the data active = binding response below about 67% or above about 130%
# MEKK3 PB1 HTS: raises or lowers MEK5 binding to the human MEKK3 PB1 domain | bead-based flow cytometry, Alexa488-MEK5 binding to MEKK3; actives lie on both sides; 0 = blocked by unlabeled MEK5, 100 = vehicle | AID 1529 | 1.4% of 290,000 active | binding response (% of control), % at 10 µM | Q99759;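 active = binding response more than 3 SD above or below the average of its plate-row segment, actives on both sides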;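 also: Alexa488 bead fluorescence after subtracting the streptavidin-only scavenger bead signal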
# MEKK2wt confirm: raises or lowers MEK5 binding to wildtype human MEKK2, retest; bead flow cytometry, Alexa488-MEK5 binding to MEKK2 WT; actives lie on both sides; 2.4% of 5,900 active; binding response (% of control), % at 10 µM; shares compounds with MEKK3 PB1 HTS; in the data active = binding response below about 16% or above about 210%; inactive = in between
# MEKK2mut confirm: signal of MEK5 binding to mutant human MEKK2, retest | shares compounds with MEKK3 PB1 HTS | bead flow cytometry, Alexa488-MEK5 binding to MEKK2 mutant | percent response, % at 10 µM | 2% of 5,900 active; in the data active = percent response mostly above about 71%, no sharp cut-off; inactive = mostly below about 38%;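 also: higher means compound restores mutant binding toward wildtype level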
# MEKK3-MEK5 inh: confirmation of inhibitors of MEK5 binding to human MEKK3. shares compounds with MEKK3 PB1 HTS. bead flow cytometry, Alexa488-MEK5 binding to MEKK3; stronger effect = lower value. binding response (% of control), % at 10 µM. 1.8% of 5,900 active. AID 1894;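 active = binding response below 72% of control, or above a set upper limit, though filed actives all read lower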;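 also: 100% = DMSO only wells and 0% = binding blocked by excess unlabeled MEK5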
# An asterisk follows results filed as active; i = inactive; · = no result given; ! = not confirmed by another sample; [ ] = another dose, or the depositor's remark. In the library only some 2.5% were active in any assay of this set; here they are far more common.
SMILES,MEKK2 mut-MEK5,UBC13 inh,Rce1 inh,MEKK2wt PB1 HTS,MEKK3 PB1 HTS,MEKK2wt confirm,MEKK2mut confirm,MEKK3-MEK5 inh
CSc1ccc(CN(C)CC(=O)Nc2ccccc2Br)cc1,-1,-7,i,102,132*,102,0,102
COc1cccc2c(=O)ccoc12,1,14,i,97,97,·,·,·
O=C(CSc1nncs1)Nc1ccc(S(=O)(=O)N2CCCC2)cc1,-1,7,i,107,102,·,·,·
Cc1cccc(-n2[nH]c(C)c(C=Nc3ccc4[nH]c(=O)[nH]c4c3)c2=O)c1,0,-1,i,107,129*,123,11,104
COc1ccc([N+](=O)[O-])cc1/C=N/NC(=O)CNC(=O)C(c1ccccc1)c1ccccc1,1,4,i,109,165*,99,0,99
O=C(/C=C/c1ccc(Cl)cc1)Nc1ccc(CN2CCOCC2)cc1,31,1,·,140*,106,111,3,102
C#CCOCCOCCOCCNc1nc(N2CCN(C(=O)[C@H](CCCCN)n3cc([C@@H](N)CO)nn3)CC2)nc(N2CCN(C(=O)[C@H](Cc3cc4ccccc4[nH]3)n3cc([C@@H](N)Cc4ccc(O)cc4)nn3)CC2)n1,56*,106*,i,190*,108,183,50,115
COC(=O)CC1NCCc2cc(OC)c(OC)cc21 (configuration not stated),-2,7,i,97,104,·,·,·
CCOc1ccc(/C=N/NC(=O)Cc2csc(Nc3cccc(C(F)(F)F)c3)n2)c(OCC)c1,·,-4,i,·,·,·,·,·
O=C(c1cc2ccc([N+](=O)[O-])cc2oc1=O)N1CCOCC1,11,4,i,104,105,·,·,·
COc1ccc(NC(=O)Cc2c(Sc3ccccc3)c3ccccc3n2C)cc1,1,3,i,113,154*,111,2,105
CCOCCCn1c(=S)[nH]c2cc(C(=O)N3CCN(C)CC3)ccc2c1=O,-14,5,i,80,70*[inhibitor],93,-11,95
O=C(CSc1nnc(-c2ccccc2F)o1)Nc1ccc(N2CCOCC2)cc1,·,2,·,·,·,·,·,·
Cn1c(SCC(=O)N2c3ccccc3Sc3ccccc32)nc2ccccc21,-1,22,i,96,102,·,·,·
COc1ccc2c(c1)C1NC(=S)NC(C)(O2)C1C(=O)Nc1ccc(Cl)cc1 (configuration not stated),-1,-14,i,100,120,·,·,·
NC(=O)c1ccccc1NC(=O)CN1CCN(Cc2ccc(Cl)cc2Cl)CC1,-2,-1,i,100,101,·,·,·
CSc1scc2c1-c1nc(SCC(=O)C(C)(C)C)ncc1CC2,-34,-3,·,68,66*[inhibitor],102,1,105
Oc1ccc[n+](CCCCC[n+]2cccc(O)c2)c1,6,-1,i,98,100,·,·,·
CCCCC1=CC2=CC(=O)C(C)(OC(=O)CC)C(=O)C2=CN1CCc1ccccn1 (configuration not stated),3,-12,i,100,99,·,·,·
NC(=O)CSc1nnc(-c2cc3ccccc3o2)n1Cc1ccccc1,9,13,i,119,124*,98,3,104
CCC1CCc2c([nH]c3ccccc3c2=O)O1 (configuration not stated),2,10,i,110,147*,99,5,103
CN1CCC(=C2c3ccccc3CCc3sccc32)CC1,15,8,i,155*!,116,126,16,95
CCn1c(SCC(=O)N/N=C/c2cccs2)nc2ccccc21,1,-4,i,104,144*,100,-3,103
S=C(Nc1ccc(Cl)c(Cl)c1)NC1CCN(Cc2ccccc2)CC1,34*,33,i,168*,111,171,35,110
Cc1ccc(S(=O)(=O)NC(Cc2ccc(Cl)cc2)C(=O)O)cc1 (configuration not stated),6,-2,i,109,104,·,·,·
CN(C)CCCN(C(=O)CCc1ccccc1)c1nc2ccc(Cl)cc2s1,43,36,i,164*,114,184,51,111
